Measured values from PubChem BioAssay AID1159580 (chemical genetic matrix, 2015).
Screen size: about 5,500 compounds; about 2,000 (36%) were called active. Another 18% or so got no clear call; they are omitted. Rule as the data show it: active = normalized growth mostly below about 0.91 (no sharp cut-off); inconclusive = no clear call, values can overlap the other calls; inactive = mostly above about 0.92. Some of the results follow.

Assay: chemical genetic growth profiling, strain panel (AID 1159580);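 also: tested at 20 µM; growth read once vehicle control cultures reached saturation at 30 °C; 1 = growth at the plate median or of vehicle wells; lower values mean less growth of the strain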
Conditions: growth OD

Measured: normalized growth

COc1ccc(C(C)=O)cc1CSC(=NS(=O)(=O)c1ccccc1)Nc1cccc(F)c1
inactive: S. cerevisiae deletion strains, locus YAL013W, strain DEP1, active compounds read low 1.01 | S. cerevisiae deletion strains, locus YBR229C, strain ROT2, active compounds read low 0.993 | S. cerevisiae deletion strains, locus YDL101C, strain DUN1, active compounds read low 0.988 | S. cerevisiae deletion strains, locus YDL134C, strain PPH21, active compounds read low 0.994 | S. cerevisiae deletion strains, locus YDR150W, strain NUM1, active compounds read low 0.913 | S. cerevisiae deletion strains, locus YEL061C, strain CIN8, active compounds read low 0.974 | S. cerevisiae deletion strains, locus YGR078C, strain PAC10, active compounds read low 1.02 | S. cerevisiae deletion strains, locus YHR030C, strain SLT2, active compounds read low 0.944 | S. cerevisiae deletion strains, locus YHR087W, strain rtc3, active compounds read low 0.981 | S. cerevisiae deletion strains, locus YJR043C, strain POL32, active compounds read low 1.01 | S. cerevisiae deletion strains, locus YJR075W, strain HOC1, active compounds read low 0.981 | S. cerevisiae deletion strains, locus YKL190W, strain CNB1, active compounds read low 0.984 | S. cerevisiae deletion strains, locus YLR039C, strain RIC1, active compounds read low 0.876 | S. cerevisiae deletion strains, locus YLR058C, strain SHM2 (second series), active compounds read low 1 | S. cerevisiae deletion strains, locus YLR085C, strain ARP6, active compounds read low 0.921 | S. cerevisiae deletion strains, locus YLR262C, strain YPT6, active compounds read low 0.915 | S. cerevisiae deletion strains, locus YML094W, strain GIM5, active compounds read low 0.973 | S. cerevisiae deletion strains, locus YMR219W, strain ESC1, active compounds read low 0.999 | S. cerevisiae deletion strains, locus YMR263W, strain SAP30, active compounds read low 0.998 | S. cerevisiae deletion strains, locus YMR307W, strain GAS1, active compounds read low 0.737 | S. cerevisiae deletion strains, locus YNL153C, strain GIM3, active compounds read low 1.03 | S. cerevisiae deletion strains, locus YNL298W, strain CLA4 (second series), active compounds read low 0.963 | S. cerevisiae deletion strains, locus YNL322C, strain KRE1, active compounds read low 0.98 | S. cerevisiae deletion strains, locus YNR030W, strain Alg12, active compounds read low 0.952 | S. cerevisiae deletion strains, locus YPL055C, strain LGE1, active compounds read low 1.02 | S. cerevisiae deletion strains, locus YPL241C, strain CIN2, active compounds read low 0.983 | S. cerevisiae deletion strains, locus YPR135W, strain CTF4, active compounds read low 1.03 | S. cerevisiae strains, strain wild type, active compounds read low 0.988
